Experimental findings from ChEMBL document CHEMBL4513216, “Probing the Open Global Health Chemical Diversity Library for Multistage-Active Starting Points for Next-Generation Antimalarials” (ACS Infect Dis, 2020) are described below.

About 8,600 (12%) of roughly 69,000 compounds showed an effect of 50% or more. Shown is part of a subset that was picked to be rich in strong results.

The experiment deals with Plasmodium berghei. Nature of the experiment: Screen against P. berghei liver stage (PbLuc), transformed with Luciferase, at 10uM. In kind it is functional, HepG2. The note with it: tested at 10 uM.
As for `COc1ccc(OCCN2CCC(c3ccnn3CCO)CC2)cc1`, the INHIBITION is reported as 11.4%.
Under `O=C1CCCN1CCN1CCCC(c2ccn[nH]2)C1` (stereo not given) stands -24.2%.
Under `O=C(O)c1c(-c2cncnc2)ncc2c1CCN(Cc1ccco1)C2` stands -27.1%.
The figure for `CC(=O)N(C)Cc1ccccc1NC(=O)N(C)CCc1cccs1` is 52.3%; for `Cc1noc(C2CCN(C(=O)C3CCCO3)CC2)n1` (stereo not given) it is 35.6%; for `CC(=O)N1CCc2[nH]nc(C(=O)N3CC=CC3)c2C1` it is 23.1%.
Turning to `NS(=O)(=O)c1cccnc1Nc1cccc(Cl)c1Cl`, the INHIBITION was 27.4%.
The figure for `Cc1cc(N(C)C)nc(C2(C)CCNCC2)n1` is -5.8%; for `CC(=O)N1CCN(c2cc(-n3cccc3)ncn2)CC1` it is -12.1%; for `CCCc1nc(N2CCN(Cc3ccccn3)CC2)c2cnn(C)c2n1` it is 27.6%.
Under `O=C(NCCC(=O)N1CCCc2ccccc21)c1c(F)cccc1F` stands -57.4%; under `CC(C)C(CNC(=O)NCc1cc[nH]n1)N1CCOCC1` (stereo not given), -1.6%.
The figure for `Cn1cc(CN(Cc2ccccn2)Cc2ccccc2Cl)cn1` is -10.4%; for `Cc1nc(-c2ncc(C(=O)NCCNc3ncccc3C)c(O)n2)cs1` it is 50.3%; for `CCOc1ccc(-n2nc(C)c(CC(C)=O)c2C)cc1C(N)=O` it is 52.8%.
As for `Cc1nn(C2CCS(=O)(=O)C2)c(C)c1CC(=O)NCc1ccccc1Cl` (stereo not given), the INHIBITION amounted to -8.9%.
The figure for `O=C(c1cccc(Oc2ccccc2)c1)N1CCCC(O)(CO)CC1` (stereo not given) is 16.1%; for `CC(Cn1cccn1)NC(=O)N(C)Cc1ccc(C(N)=O)cc1` (stereo not given) it is 14.3%; for `CN(C)C(=O)c1cccc(C2CCN(c3ncccn3)CC2)n1` it is -19.7%.
Under `CC(=O)c1cc(C(=O)N2Cc3ccccc3OC3(CCOCC3)C2)cs1` stands -26.2%; under `O=c1c(-c2ccnc(N3CCCC[C@@H]3CO)n2)cnc2sccn12`, 35.2%.
The figure for `CCc1ccc(CCC(=O)N2CCC(=O)Nc3cccnc32)cc1` is 70.3%; for `COc1c(CNC(c2cccc(F)c2)c2nccn2C)c(C)nn1C` (stereo not given) it is -16.8%; for `COc1cc(N2C[C@H]3CC[C@@H](C2)N(CC2CCC2)C3=O)ncn1` it is 2.15%.
As for `CCOC(=O)[C@@H]1[C@@H](c2ccccc2)CN2CCN(C(C)=O)C[C@H]12`, the INHIBITION is 51%.
Regarding `CC(C)Nc1nc2c(c(NC3CC3)n1)CN(C(=O)c1ccnnc1)CC2`, the INHIBITION is on record as 65.9%.
The figure for `Cc1c(CN2CCc3nc4sccc4c(=O)n3CC2)cnn1C` is -12.4%; for `Cc1ncc(C(=O)N2CC(C(=O)N3CCCCCC3)C2)c(C)n1` it is 27.7045%; for `COCCN(C)C(=O)Nc1ccc2c(ccn2CC(=O)N(C)C)c1` it is 19.73%.
The figure for `Cn1cc(CN2C[C@@H]3COC[C@]3(COc3ccc(C#N)cn3)C2)cn1` is -43.2%; for `COCC1CC2(CCN(Cc3ccoc3)CC2)CN1Cc1ccccn1` (stereo not given) it is 48.4%; for `CCn1nc(C)cc1C(=O)OCC1CC(=O)N(Cc2ccccc2)C1` (stereo not given) it is 10.1%.
With `c1nc(CCC2CCCCN2)cc(N2CCCC2)n1` (stereo not given), the INHIBITION is given as 32.8%.
The figure for `Cc1nn(C)c(C)c1OCC(=O)NCC(O)c1ccco1` (stereo not given) is 40.6%; for `CCc1c(C)sc2c1c(N)nc(=O)n2CCCN(C)C` it is -11.9%; for `CCO[C@H]1CO[C@@]2(CCN(Cc3ccc4c(c3)OCO4)C2)C1` it is -20.8%.
As for `CC(NC(=O)c1ccsc1)c1ccc2c(c1)NC(=O)CO2` (stereo not given), the INHIBITION is 29.25%.
The figure for `CO[C@H]1CN(Cc2nc3ccccc3n2C)C[C@@]12CCCO2` is 25.64%; for `Fc1cccc(CNc2cncc(-n3cccn3)n2)c1` it is 50.1%; for `O=C(NCCC1COc2ccccc2O1)c1ccc(-c2cn[nH]c2)nc1` (stereo not given) it is 48.9%.
Under `COc1ccccc1CC1CCCN(C(=O)c2n[nH]c3c2CCC3)C1` (stereo not given) stands 19%; under `Cc1cnn(CCNCc2csc(-c3ccc(C)o3)n2)c1`, 15.3%.
The figure for `NS(=O)(=O)c1cc(C(=O)N2CCCC(n3ccnc3)C2)cs1` (stereo not given) is 29.4%.
As to `CC(c1cccnc1)N(C)Cc1csc(-c2ccccn2)n1` (stereo not given), the INHIBITION is -45.8%.
Take `O=S(=O)(c1ccc(F)cc1)N1CC[C@H]2[C@H]1CCN2c1ncccn1`: the INHIBITION is given as 2.4%.
Under `COc1ccc(CN2C[C@@H](OCc3csc(C)n3)[C@H]3COC[C@H]32)cc1` stands -21.5%.
The figure for `Cc1noc([C@@H]2C[C@H](NC(=O)NC3CCCCC3)CN2C)n1` is 22.2%; for `O=C(c1nc(=O)[nH][nH]1)N1CCCC(c2cc(C(F)(F)F)[nH]n2)C1` (stereo not given) it is 29.1%.
In the case of `CSc1cccc(CN(C)C(=O)Cn2ncc(N3CCCC3)cc2=O)c1`, the INHIBITION is listed as 25.1%.
Under `CC(=O)NC1CCCN(Cc2ccn(C)c(=O)c2)C1` (stereo not given) stands -4.4825%; under `O[C@]12CCNC[C@H]1CN(c1nccc3ccccc13)CC2`, 53.9%; under `Cc1nc2n(n1)CC(Nc1ccnc(-c3ccccc3)n1)CC2` (stereo not given), -5.1%.
In the case of `CCN(CCNC(=O)Nc1nnc(C)s1)C(=O)OC(C)(C)C`, the INHIBITION was -19.3%.
Take `Cc1cc2c(N)nc(=O)n(CC(=O)Nc3cccc(Cl)c3)c2s1`: the INHIBITION was 76.9%.
For the compound `CCc1cc(C(F)(F)F)n2nc(C3CCCN3C3CCSCC3)cc2n1` (stereo not given), the INHIBITION amounted to 18.95%.
Under `Cc1nc(C)n(CC2CCCN2CCc2cccs2)n1` (stereo not given) stands 52%.
For `O=C(NC1(c2nccs2)CCCC1)c1cc(C2CC2)[nH]n1`, the INHIBITION worked out at 29.8%.
As for `CCN1CCCC(O)(c2nc(C)c(CCOc3ccc(F)cc3)s2)CC1` (stereo not given), the INHIBITION is 59.3%.
Under `COc1cccc(CNC(=O)c2cccnc2N)c1` stands 0.207%.
As to `CCN1CC(COC(=O)c2cc(C)nn2CC)CC1=O` (stereo not given), the INHIBITION turned out to be 50.4%.
Under `O=C(CN1CCCCC1Cn1cncn1)NCCc1ccsc1` (stereo not given) stands -81.3%; under `CC(=O)N1[C@H](CN(C)C)C[C@@H]2CN(C(=O)Cc3cccs3)CC[C@@H]21`, -61.5%; under `c1csc(CN(Cc2ccsc2)CC2CCCO2)n1` (stereo not given), -12.2%.
Under `COc1ccc(N(C(=O)c2cnc(C)cn2)C(C)C)cc1F` stands 62.4%; under `COCc1nc(CNc2cc(C)nc(-c3ccccc3)n2)no1`, -7.81%.
Under `CC(C)NC(=O)N1Cc2nccn2CC(CN2CCCC2)C1` (stereo not given) stands 73%; under `O=C(CCN1CCC(C(=O)c2cc(F)ccc2F)CC1)NC1CC1`, -1.58%.
For the compound `CCN1CCOC(CNCc2cccc(OCc3ccccn3)c2)C1` (stereo not given), the INHIBITION amounted to -62.8%.
On to `CC1c2ncc(Cn3cccn3)n2CCN1c1ncccn1` (stereo not given), for which the INHIBITION worked out at 23.1%.
Under `O=C([C@H]1C[C@@H]2CCN(c3cccc(F)c3)C[C@H]2O1)N1CCCC1` stands 89.5%.
